Consider 30 compounds from PubChem BioAssay (EPA / NIEHS).

Each structure is given as a SMILES string. Inconclusive results are not listed. Activity calls are given as the source filed them. How the source made its calls, unless noted: active means hit-call score of the fitted dose curve at least 0.9, where 1 is the maximum; inactive means score below 0.9.

Read-out in one assay: Cytochrome P450 (CYP24A1_1), CYP24A1 (gene 1591)
The experiment in a line: LTEA_HepaRG_CYP24A1_1: Life Technologies and Expression Analysis (LTEA) Assay for Cytochrome P450 (CYP24A1_1) using HepaRG (AID 2283671). Particulars: mRNA level, 48 h; actives raise or lower the signal. In a few lines:
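HepaRG, 48 h exposure, 8-pt half-log series from 100 uM in 0.5% DMSO, duplicates. Readout: TaqMan qRT-PCR of CYP24A1 mRNA, housekeeping-normalized (ACTB/GAPDH/POLR2A). Bidirectional curve fit vs DMSO baseline.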
As for `CCCC(CCC)C(=O)O`, the call was inactive.

`COc1cc2c(c(OC)c1OC)-c1ccc(OC)c(=O)cc1[C@@H](NC(C)=O)CC2`: the concentration at half-maximal activity (AC50) (usually the concentration at which the activity in the assay is half-maximal) is 0.067 µM (active).

As for `c1ccc2cc3ccccc3cc2c1`, the call was inactive.

Tested on in another assay: not listed separately
The assay is described as follows: CCTE_Padilla_ZF_144hpf_TERATOSCORE: (Legacy) CCTE's 144 Hour Post-fertilization zebrafish Assay Teratoscore, Padilla Lab (AID 2283679).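 On AC50: zebrafish embryos with chorions exposed by immersion from 6-8 hpf to 5 dpf with daily renewal; teratogenicity score from eye scoring of death hatching and malformations at 144 hpf; higher score means more developmental defects relative to DMSO baseline.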
Details: not given
In a few lines:
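Larvae scored by eye at 144 hpf for death, hatching and malformations after a day in clean Hanks'. Before that, daily-renewed exposure at 80 uM (0.4% DMSO, 26C) from roughly 6-8 hpf through 5 dpf, 4 embryos per chemical.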
`CCCCCCCC1CCC(=O)O1` (stereo unspecified): the concentration at half-maximal activity (AC50) was 8.03 µM (active).

With `O=C1CN(N=Cc2ccc([N+](=O)[O-])o2)C(=O)N1`, the outcome was inactive.

Consider `c1ccc(C(O[C@@H]2CCCN(CCc3ccc4c(c3)OCO4)C2)c2ccccc2)cc1`, for which the AC50 is 2.1 µM (active).

With `O=C(O)c1cccc(C[C@@H]2COc3ccc(OCc4nc5cc(F)ccc5s4)cc3[C@@H]2O)c1`, the AC50 was 0.463 µM (active).

Regarding `CCCCCCCCCCCCCCCCOS(=O)(=O)O`, the AC50 is 7.7 µM (active).

Consider `CCc1ccc(O)c(C(C)(C)C)c1`, for which the AC50 was 25.1 µM (active).

As to `CC(C)C(=O)Nc1ccc([N+](=O)[O-])c(C(F)(F)F)c1`, the concentration at half-maximal activity (AC50) is 14.2 µM (active).

For the compound `O=c1[nH]cnc2c1ncn2[C@H]1CC[C@@H](CO)O1`, the call was inactive.

Turning to `CCCCOC(=O)c1ccccc1`, the AC50 is 59.1 µM (active).

As to `NC(=O)N(O)[C@@H]1COc2cc(OCc3ccccc3)ccc21`, the call was inactive.

Consider `CCCC(CCC)C(=O)O`, for which the AC50 was 78.7 µM (active).

With `COc1cc(C(C)C)c2c(c1)S(=O)(=O)N(COc1cc(=O)n3cccc(OCCN4CCCCC4)c3n1)C2=O`, the AC50 is 15.5 µM (active).

`CCN(CC)C(=S)SSC(=S)N(CC)CC`: the half-maximal activity concentration (AC50) was 0.183 µM (active).

As for `COc1cc2c(c(OC)c1OC)-c1ccc(OC)c(=O)cc1[C@@H](NC(C)=O)CC2`, the concentration at half-maximal activity (AC50) is 61.5 µM (active).

With `CC[C@H](C)C(=O)O[C@H]1C[C@H](O)C=C2C=C[C@H](C)[C@H](CC[C@@H](O)C[C@@H](O)CC(=O)O)[C@H]21`, the compound was called inactive.

As to `CC(C)c1nnc2ccc(-c3ocnc3-c3cc(F)ccc3F)cn12`, the AC50 is 61.9 µM (active).

For the compound `C=CCc1cc(S(=O)(=O)c2ccc(O)c(CC=C)c2)ccc1O`, the AC50 was 60 µM (active).

In the case of `OCc1ccccc1`, the outcome was inactive.

Regarding `Cn1cc[nH]c1=S`, the compound was classed as inactive.

For `CCCCC(CC)C(=O)OCCOCCOCCOC(=O)C(CC)CCCC` (stereo unspecified), the AC50 was 4.5 µM (active).

Take `OCC(CO)(CO)CO`: the result was inactive.

`C[C@@H](Oc1ccc(CNC(=O)c2cccnc2Oc2ccc3c(c2)OCO3)c(F)c1)C(=O)O`: the result was inactive.

`CCCc1ccccc1`: the call was inactive.

Tested on in another assay: not listed separately
The experiment in a line: STM_H9_CystineISnorm_perc: Stemina devTOX quickPredict H9 human embryonic stem cell (hESC)-based Assay for Cystine (CYSS) Metabolite Biomarker, Normalized (AID 2283713).
Details: not given
Put shortly: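 Undifferentiated H9 hESCs exposed 72 h, compound and media replaced every 24 h; final 24-h media analysed by UPLC-HRMS. Cystine normalized to C13 spike-in standard and median 0.1% DMSO control.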
Take `O=C1CN(N=Cc2ccc([N+](=O)[O-])o2)C(=O)N1`: the concentration at half-maximal activity (AC50) is 5.91 µM (active).

Take `COS(C)(=O)=O`: the AC50 was 62.6 µM (active).

Consider `Cc1ncc([C@@H](CCCCCCc2ccc3c(n2)NCCC3)CC(=O)O)cn1`, for which the concentration at half-maximal activity (AC50) was 0.0101 µM (active).

For the compound `CC(C)C(=O)Nc1ccc([N+](=O)[O-])c(C(F)(F)F)c1`, the AC50 was 31.6 µM (active).

Regarding `Cc1nc(-c2ccccn2)ncc1C(=O)Nn1cc(C)c2cc(F)ccc21`, the result was inactive.

For `CCCCN1C(=O)[C@@H]([C@H](O)C2CCCCC2)NC(=O)C12CCN(Cc1ccc(Oc3ccc(C(=O)O)cc3)cc1)CC2`, the half-maximal activity concentration (AC50) is 2.26 µM (active).

In the case of `O=c1[nH]cnc2c1ncn2[C@H]1CC[C@@H](CO)O1`, the result was inactive.

Take `CCCC(CCC)C(=O)O`: the half-maximal activity concentration (AC50) was 242 µM (active).

With `CCN(CC)C(=S)SSC(=S)N(CC)CC`, the AC50 is 0.682 µM (active).

Regarding `COc1cc2c(c(OC)c1OC)-c1ccc(OC)c(=O)cc1[C@@H](NC(C)=O)CC2`, the concentration at half-maximal activity (AC50) is 0.0121 µM (active).

For `CC[C@H](C)C(=O)O[C@H]1C[C@H](O)C=C2C=C[C@H](C)[C@H](CC[C@@H](O)C[C@@H](O)CC(=O)O)[C@H]21`, the outcome was inactive.

Regarding `Cn1cc[nH]c1=S`, the AC50 was 37.7 µM (active).

Take `Nc1ccn([C@@H]2O[C@H](CO)[C@@H](O)[C@@H]2O)c(=O)n1`: the AC50 is 0.142 µM (active).

Tested on in the next assay: not listed separately
The assay is described as follows: STM_H9_OrnCyssISnorm_ratio: Stemina devTOX quickPredict H9 human embryonic stem cell (hESC)-based Assay for Ornithine (ORN):Cystine (CYSS) Ratio (AID 2283714; active means hit-call score of the fitted dose curve at least 0.9, where 1 is the maximum).
Details: not given
Put shortly:
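Undifferentiated H9 hESCs were exposed to compound for 72h with media and chemical replaced every 24h. Final 24-h conditioned media were deproteinized and analysed by UPLC-HRMS. ORN and CYSS peak areas were normalized to C13 internal standards and the ratio taken versus 0.1% DMSO.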
Regarding `O=C1CN(N=Cc2ccc([N+](=O)[O-])o2)C(=O)N1`, the AC50 was 6.21 µM (active).

For the compound `COS(C)(=O)=O`, the AC50 is 65.5 µM (active).

On to `Cc1ncc([C@@H](CCCCCCc2ccc3c(n2)NCCC3)CC(=O)O)cn1`, for which the AC50 is 0.0104 µM (active).

With `CC(C)C(=O)Nc1ccc([N+](=O)[O-])c(C(F)(F)F)c1`, the concentration at half-maximal activity (AC50) was 50 µM (active).

Take `Cc1nc(-c2ccccn2)ncc1C(=O)Nn1cc(C)c2cc(F)ccc21`: the result was inactive.

Turning to `CCCCN1C(=O)[C@@H]([C@H](O)C2CCCCC2)NC(=O)C12CCN(Cc1ccc(Oc3ccc(C(=O)O)cc3)cc1)CC2`, the AC50 is 2.14 µM (active).

With `CCCC(CCC)C(=O)O`, the AC50 is 293 µM (active).

Take `CCN(CC)C(=S)SSC(=S)N(CC)CC`: the AC50 was 0.325 µM (active).

As for `COc1cc2c(c(OC)c1OC)-c1ccc(OC)c(=O)cc1[C@@H](NC(C)=O)CC2`, the AC50 is 0.0127 µM (active).

Take `Nc1ccn([C@@H]2O[C@H](CO)[C@@H](O)[C@@H]2O)c(=O)n1`: the concentration at half-maximal activity (AC50) is 0.203 µM (active).

Read-out in the next assay: not listed separately
The assay is described as follows: CEETOX_H295R_MTT_cell_viability: Viability Assessment in the CeeTox HT-H295R MTT Assay (AID 2283718).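 On AC50: curve fitted both ways so AC50 may mark viability loss or gain.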
Details: not given
In a few lines: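 H295R cells prestimulated 48 h with 10 uM forskolin, then exposed 48 h to test chemical (0.1% DMSO final). Viability by MTT (0.5 mg/ml, 4 h, 37 C), absorbance 570/650 nm; percent change versus DMSO, bidirectional fit.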
As to `CCn1nc(C)c2c1C(=O)NCC(c1ccc(O)cc1)=N2`, the outcome was inactive.

`Cc1ncc([C@@H](CCCCCCc2ccc3c(n2)NCCC3)CC(=O)O)cn1`: the call was inactive.

Regarding `Cc1nc(-c2ccccn2)ncc1C(=O)Nn1cc(C)c2cc(F)ccc21`, the half-maximal activity concentration (AC50) is 75.8 µM (active).

Regarding `CCN(CC)C(=S)SSC(=S)N(CC)CC`, the compound was classed as inactive.

With `COc1cc2c(c(OC)c1OC)-c1ccc(OC)c(=O)cc1[C@@H](NC(C)=O)CC2`, the concentration at half-maximal activity (AC50) is 0.118 µM (active).

Regarding `CC[C@H](C)C(=O)O[C@H]1C[C@H](O)C=C2C=C[C@H](C)[C@H](CC[C@@H](O)C[C@@H](O)CC(=O)O)[C@H]21`, the compound was classed as inactive.

`CC(C)c1nnc2ccc(-c3ocnc3-c3cc(F)ccc3F)cn12`: the call was inactive.

For the compound `C=CCc1cc(S(=O)(=O)c2ccc(O)c(CC=C)c2)ccc1O`, the result was inactive.

Take `c1ccc2cc3ccccc3cc2c1`: the call was inactive.

As for `CCCCC(CC)C(=O)OCCOCCOCCOC(=O)C(CC)CCCC` (stereo unspecified), the call was inactive.

With `Nc1ccn([C@@H]2O[C@H](CO)[C@@H](O)[C@@H]2O)c(=O)n1`, the half-maximal activity concentration (AC50) was 1.43 µM (active).

For the compound `C[C@@H](Oc1ccc(CNC(=O)c2cccnc2Oc2ccc3c(c2)OCO3)c(F)c1)C(=O)O`, the outcome was inactive.
